Test results: the supplement of paper PMC7156485

What follows are molecules tested on TDF (assay: cell number relative to DMSO (% of DMSO); higher = more cells (less growth inhibition / toxicity)). Settings: concentration: 10 µM; 24 h.
Outline: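 H1.0 nuclear intensity or cell number is stated as percent of the plate control, based on the median of replicates, and HCC1569 values were smoothed for positional effects. These came from HCC1569 and TDF cells treated with compounds at 10 µM for 24 h at 37 °C in triplicate, then fixed in 3.7% formaldehyde and stained with a rabbit anti-H1.0 antibody, an AlexaFluor 647 secondary and DAPI.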
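Also: TDF denotes transformed human dermal fibroblasts of mesenchymal origin.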

Which cell number does the source give for `O=C(NCCO)c1cccc(-c2cc(Nc3ccc(OC(F)(F)F)cc3)ncn2)c1` here?
The cell number was 94.8.

Which cell number does the source give for `CCCCNc1ncc(C(=O)NCc2ccc(-n3ccnc3)cc2)c(NC2CCC(O)CC2)n1` (stereo not drawn) here?
Its cell number is 63.4.

With `CCN(CC)CCNC(=O)c1c(C)[nH]c(C=C2C(=O)Nc3ccc(F)cc32)c1C` [Sunitinib] as the molecule, how does the cell number read?
Its cell number is 58.7.

Which cell number does the source give for `CNc1cc(NS(=O)(=O)c2ccc(N)cc2)nc(NC)n1.Cl.Cl` [Ro 04-6790 dihydrochoride] here?
Its cell number is 108.

`CCN1CCN(C(=O)NC(C(=O)NC2C(=O)N3C2SC(C)(C)C3C(=O)O)c2ccccc2)C(=O)C1=O` (stereo not drawn) [Piperacillin] was tested. Which cell number did it give?
The cell number was 100.

`O=c1ccc2ccc(O)c(O)c2o1` [Daphnetin] was tested. Which cell number did it give?
The cell number was 87.6.

Which cell number does the source give for `Cc1cccc(-c2nn(C(=S)Nc3ccccc3)cc2-c2ccnc3ccccc23)n1` here?
Its cell number is 97.7.

With `O=C(Nc1cc(C(F)(F)F)cc(C(F)(F)F)c1)c1cc(Cl)ccc1O` as the molecule, how does the cell number read?
The cell number was 52.7.

With `CC(C)Cc1ccc(C(C)C(=O)O)cc1` (racemic) as the molecule, how does the cell number read?
The cell number was 112.

With `C=CCCCCCCCCC(=O)O` [10-Undecenoic acid] as the molecule, how does the cell number read?
Its cell number is 103.

How did the cell number turn out when `CC1CCN(C(=O)CC#N)CC1N(C)c1ncnc2[nH]ccc12` (stereo not drawn) [Tasocitinib] was run?
Its cell number is 110.

How did the cell number turn out when `O=c1c(OC2OC(C(O)CO)C(O)C2O)c(-c2ccc(O)c(O)c2)oc2cc(O)cc(O)c12` (stereo not drawn) [Isoquercitrine] was run?
The cell number was 105.

How did the cell number turn out when `Cl.NOCC(=O)O.NOCC(=O)O` [O-(Carboxymethyl)hydroxylamine hemihydrochloride] was run?
Its cell number is 97.9.
